Compounds without any hit were thinned out: in the full panel of roughly 83,000, 20% have a hit.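 The test compound was applied at a single concentration to cells in 96-well plates for 48 hours, and percent growth was recorded.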 Unmarked numbers belong to inactive results. Calls of active or inactive are those of the source.

The assay has as its system SR leukemia. Description: NCI-60 one-dose screen, 48 h (100 = growth as untreated, 0 = no growth, -100 = all killed). The settings on record: 10 µM. On the procedure: Growth inhibition of the SR human tumor cell line is measured as a screen for anti-cancer activity. Cells are grown in 96 well plates and exposed to the test compound for 48 hours. Compounds are tested at a single concentration, which is 10^-5 M for most compounds. The reported endpoint is percent growth (GI% or GIPRCNT), where numbers from 0 - 100% represent growth inhibition, and numbers from -100% - 0 represent cell death. For example, a value of 40 represents 60% growth inhibition. A value of 0 means no net growth occurred over the course of the experiment. A value of -40 indicates 40% of cells at the beginning of the experiment died by the end of the experiment. A value of -100 means all cells are dead at the end of the experiment.
NCI-60 Human Tumor Cell Lines Screen was performed using the standard one-dose NCI protocol, which is described in more detail at https://dtp.cancer.gov/discovery_development/nci-60/default.htm.
Compounds with GIPRCNT values below 10 were considered active. Activity score was based on GIPRCNT using the following formula: […]
Score is 0 for GIPRCNT values of 100 or above, 50 for GIPRCNT values of 0, and 100 for GIPRCNT values of -100.
For `ClCCN(CCCl)C(c1ccccc1)c1ccc(Cl)cc1` (stereo not given), the growth is 5.67% (active).
The same measure for `CC(=O)N(C)C1=Nc2ccc(Cl)cc2C(c2ccccc2)=[N+]([O-])C1`: 86.1%.
With `S=P(N1CCCCCC1)(N1CC1)N1CC1` the figure was 82.6%; with `NC(Cc1ccc(O)cc1)C(=O)N/N=C/c1ccc(N(CCCl)CCCl)cc1` (stereo not given), 18%; with `CCCCn1cc(C(=O)/C(C#N)=C/c2cc3ccccc3nc2Cl)c2cc(OC)ccc21`, -12% (active).
On to `O=CN1N=C(c2ccccc2)CC1c1sc(N(CCCl)CCCl)nc1Cl` (stereo not given), for which the growth is 91.2%.
With `O=[N+]([O-])c1ccc(/C=C/C=C/c2ccc(S(=O)(=O)F)cc2)c(Cl)c1` the figure was 77.9%.
With `O=[N+]([O-])c1ccc2cnn(CSP(=S)(c3ccccc3)c3ccccc3)c2c1` the figure was 9.77% (active).
With `CC(C)N=C(NC(C)C)N1CC1` the figure was 122%; with `OC1CCCCC1N1CCC(c2ccccc2)CC1` (stereo not given), 94%.
For the molecule `CCC(/C=C(C)/C=C/C(=O)c1c(O)c(-c2ccc(O)cc2)c[nH]c1=O)CO` (stereo not given), the growth was 19.9%.
With `CC(C)[C@]12O[C@H]1[C@@H]1O[C@]13[C@]1(O[C@H]1C[C@H]1C4=C(CC[C@@]13C)C(=O)OC4)[C@@H]2OC(=O)OC(C)(C)C` the figure was 3.66% (active).
With `OC1(c2ccc(Cl)cc2Cl)c2ccccc2C2=NCCN21` (stereo not given) the figure was 80.5%; with `Cc1ccc(C(=O)C2CN(C)CCC2(O)c2ccc(C)cc2)cc1` (stereo not given), 101%; with `O=C(O)c1[nH]c(=O)[nH]c(=O)c1F`, 91.7%.
The same measure for `O=c1cc[nH]c(=O)o1`: 94.7%; for `O=C1NC(=O)C(O)(C2(O)C(=O)NC(=O)NC2=O)C(=O)N1`: 95.1%; for `CC1(C)N=C(N)N=C(N)N1c1ccc(OCCCCNC(=O)c2ccc(S(=O)(=O)F)cc2)c(Cl)c1`: 34.8%.
On to `CC(=O)C1CCC2C3CC=C4CC(OC(=O)Cc5ccc(N(CCCl)CCCl)cc5)CCC4(C)C3CCC12C` (stereo not given), for which the growth is 52.7%.
With `Nc1nc(N)c(-c2ccc(Cl)c(Cl)c2)c(/C=C/c2ccc(S(=O)(=O)F)cc2)n1` the figure was 76.3%; with `CC(C)(NC(=O)c1nn(CCCCCF)c2ccccc12)c1ccccc1`, 85.2%.
With `COc1ccc(C(=O)c2ccc([As]=O)cc2)cc1` (stereo not given) the figure was -23.8% (active); with `COc1ccc(/C=C\c2cc(OC)c(OC)c(OC)c2)cc1N/C=C\C(=O)c1c[nH]c2ccccc12`, 2.48% (active).
With `CC(=O)C1C(=O)N(C)C(=O)N(C)C1=O` the figure was 96.5%; with `COc1cc(NCCCCCN=C(N)N)c2ncccc2c1`, 33.5%.
Regarding `CCCCOC(=O)c1ccccc1C(=O)O.CCCCOC(=O)c1ccccc1C(=O)O.[Cu+2]`, the growth is 92.7%.
Regarding `ClCCN(CCCl)c1ccc(/C=C\c2ccnc3ccccc23)cc1`, the growth was 48.2%.
Turning to `C[C@]12C[C@H](O)[C@H]3[C@@H](CCC4=CC(=O)CC[C@@]43C)[C@@H]1CC[C@@H]2O`, the growth was 97.4%.
Regarding `CCC[CH2][Sn]([CH2]CCC)([CH2]CCC)[O]C(=O)CC`, the growth was 7.87% (active).
With `CC(=O)O[C@H]1CCC2C3CCC4=C/C(=N/O)CCC4(C)C3CCC21C` (stereo not given in full) the figure was 36.7%; with `C=CC(O)CN1CC1CC` (stereo not given), 89.9%; with `CC(C)CCC[C@@H](C)[C@H]1CC[C@H]2[C@@H]3CC=C4C[C@@H](OC(=O)Cc5ccc(N(CCCl)CCCl)cc5)CC[C@]4(C)[C@H]3CC[C@]12C`, 101%.
The same measure for `Cc1cc(CCl)c(C)cc1CCl`: 11.9%; for `CC(=O)Nc1ccc(Cc2ccc(NC(C)=O)cc2)cc1`: 125%.
With `Clc1ccc(SSC(Cl)(Cl)Cl)cc1` the figure was 107%; with `CNc1ccc(C(=O)CC(O)CCC(C)C2OC(=O)CC(O)CC(=O)CC(O)CC(O)CC(O)CC(O)CC3(O)CC(O)C(C(=O)OC)C(CC(O[C@@H]4O[C@H](C)[C@@H](O)[C@H](N)[C@@H]4O)/C=C/C=C/C=C/C=C/C=C/C=C/C=C/C2C)O3)cc1` (stereo not given in full), -11.5% (active).
In the case of `[N-]=[N+]=NC(C(=O)O)c1ccccc1` (stereo not given), the growth was 83.9%.
The same measure for `C/C1=C/C(=O)O[C@@H]2C[C@@H](CC[C@H](C)/C=C\C=C\CC1)O[C@@](OCCc1ccccc1)([C@@H]1CSC(=O)N1)C2`: 41.3%.
Turning to `CCOC(=O)c1cnc(SCc2ccc(Cl)c(Cl)c2)nc1N1CC1`, the growth was 24.1%.
The same measure for `Cn1cnnc1[S-].[Au+].c1ccc([PH+](c2ccccc2)c2ccccc2)cc1`: 4.41% (active).

Source of the values: PubChem BioAssay (NCI).
